Experimental data reported in PubChem BioAssay (NCI).
Compounds without any hit were thinned out: in the full panel of roughly 79,000, 15% have a hit. Values without a mark were called inactive. Active and inactive are the calls of the source. No stated cut-off is given here; in the data, active means growth inhibition above about 70%; inactive means the rest.

Assays:
[1] = NCI Yeast Anticancer Drug Screen. Data for the wt1 strain (AID 149);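 further: 0% = growth of vehicle-treated wt1 cultures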; conditions: S. cerevisiae wt1 strain (SPY 50644) growth inhibition, stronger effect = higher value
In short: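 Each compound is tested on wt1 yeast and the loss of growth versus vehicle gives the inhibition value.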

[2] = NCI Yeast Anticancer Drug Screen. Data for the mgt1 strain (AID 153); conditions: S. cerevisiae mgt1 mutant growth inhibition, stronger effect = higher value
In short: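 Compounds were applied to mgt1 mutant yeast, and growth was then compared against vehicle-treated control cultures to give percent inhibition.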

[3] = NCI Yeast Anticancer Drug Screen. Data for the rad50 strain (AID 155);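 further: 0% = growth of vehicle-only cultures of the same strain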; conditions: S. cerevisiae rad50 strain growth inhibition, stronger effect = higher value
In short: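 Vehicle-treated cultures provide the reference for the growth inhibition reported for compound-exposed, repair-deficient yeast.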

[4] = NCI Yeast Anticancer Drug Screen. Data for the mec2-1 strain (AID 157); conditions: S. cerevisiae mec2-1 strain, stronger effect = higher value
In short: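 Compounds were applied to mec2-1 yeast cells. Their growth was then compared with that of vehicle-treated cultures to give growth inhibition.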

[5] = NCI Yeast Anticancer Drug Screen. Data for the rad14 strain (AID 159);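 further: 0% = growth of vehicle-treated control cultures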; conditions: S. cerevisiae rad14 strain growth inhibition, stronger effect = higher value
In short: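 Inhibition of growth is reported for a repair-deficient yeast mutant following compound treatment, calculated relative to cultures that received vehicle.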

[6] = NCI Yeast Anticancer Drug Screen. Data for the sgs1 mgt1 strain (AID 161);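 further: 0% = growth of cultures given vehicle only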; conditions: S. cerevisiae sgs1 mgt1 strain, stronger effect = higher value
In short: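 Compounds are added to genetically altered yeast, and growth is compared with cultures given vehicle alone to give percent inhibition.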

[7] = NCI Yeast Anticancer Drug Screen. Data for the CLN2oe strain (AID 163);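 further: 0% = growth of vehicle-only control cultures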; conditions: S. cerevisiae CLN2oe strain, stronger effect = higher value
In short: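 Cells of an engineered yeast line with disturbed cell-cycle regulation are treated with compound. Inhibition of growth is then calculated relative to the vehicle-treated reference.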

[8] = NCI Yeast Anticancer Drug Screen. Data for the cln2 rad14 strain (AID 165);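 further: 0% = growth equal to vehicle treated cultures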; conditions: S. cerevisiae cln2 rad14 strain, stronger effect = higher value
In short: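 Strain: cln2 rad14 yeast, altered in cell cycle control and DNA damage repair. Read-out: growth inhibition vs vehicle.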

[9] = NCI Yeast Anticancer Drug Screen. Data for the bub3 strain (AID 167); conditions: S. cerevisiae bub3 mutant strain, stronger effect = higher value
In short: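 Mutant yeast screening strain plus compound; vehicle-treated cultures serve as the 0% inhibition reference.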

[10] = NCI Yeast Anticancer Drug Screen. Data for the wt2 strain (AID 169); conditions: S. cerevisiae wt2 strain growth inhibition, stronger effect = higher value
In short: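 Growth of compound-treated yeast is measured and expressed as inhibition relative to vehicle-only controls.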

[11] = NCI Yeast Anticancer Drug Screen. Data for the mlh1 strain (AID 171);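 further: 0% = growth of vehicle-treated control cultures of the same strain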; conditions: S. cerevisiae mlh1 strain growth inhibition, stronger effect = higher value
In short: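 Test agents were incubated with yeast bearing a defined DNA damage repair or cell cycle control alteration; values are growth inhibition normalised to vehicle-treated cultures.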

[12] = NCI Yeast Anticancer Drug Screen. Data for the sgs1 strain (AID 173);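 further: 0% = growth of vehicle-only control cultures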; conditions: S. cerevisiae sgs1 mutant, stronger effect = higher value
In short: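 Strain with an altered DNA repair or cell cycle pathway exposed to compound. Growth then measured. Value = inhibition versus vehicle control.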

[13] = NCI Yeast Anticancer Drug Screen. Data for the mlh1 rad18 strain (AID 175); conditions: S. cerevisiae mlh1 rad18 strain growth inhibition, stronger effect = higher value
In short: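 A repair-deficient yeast strain is exposed to test compound, and growth is scored relative to vehicle-treated controls.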

[14] = NCI Yeast Anticancer Drug Screen. Data for the rad18 strain (AID 177); conditions: S. cerevisiae rad18 mutant growth inhibition, stronger effect = higher value
In short: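 DNA-repair-defective yeast; compound treatment; growth inhibition scored against vehicle.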

[15] = NCI Yeast Anticancer Drug Screen. Data for the rad50EPP+ strain (AID 151);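 further: 0% = growth of vehicle-treated control cultures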; conditions: S. cerevisiae rad50 mutant strain, stronger effect = higher value
In short: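 Measured: growth inhibition of rad50EPP+ yeast. Reference: vehicle-treated controls. Screen uses strains with defined genetic alterations in DNA damage repair or cell cycle control.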

[16] = at 5.0 µM (retest, dose inferred, filed as 0.5)
[17] = at 50.0 µM (retest, dose inferred, filed as 5.0)

O=C1C=CC(=O)N1c1ccc2c(c1)Cc1cc(NC(=O)C(F)(F)F)ccc1-2
growth inhibition ([1]; at 1.2 µM): 6% | growth inhibition ([1]; at 3.7 µM): 15% | growth inhibition ([1]; at 11.0 µM): 27% | growth inhibition ([1]; at 33.0 µM): 39% | growth inhibition ([1]; at 100.0 µM): 60% | growth inhibition ([2]; at 1.2 µM): 11% | growth inhibition ([2]; at 3.7 µM): 20% | growth inhibition ([2]; at 11.0 µM): 31% | growth inhibition ([2]; at 33.0 µM): 57% | growth inhibition ([2]; at 100.0 µM): 77% (active) | growth inhibition ([3]; at 1.2 µM): 13% | growth inhibition ([3]; at 3.7 µM): 24% | growth inhibition [3, 16]: 52% | growth inhibition ([3]; at 11.0 µM): 41% | growth inhibition ([3]; at 33.0 µM): 71% (active) | growth inhibition [3, 17]: 91% (active) | growth inhibition ([3]; at 50.0 µM): 87.7% (active) | growth inhibition ([3]; at 100.0 µM): 80% (active) | growth inhibition ([4]; at 1.2 µM): 13% | growth inhibition ([4]; at 3.7 µM): 26% | growth inhibition [4, 16]: 87% (active) | growth inhibition ([4]; at 11.0 µM): 42% | growth inhibition ([4]; at 33.0 µM): 62% | growth inhibition [4, 17]: 94% (active) | growth inhibition ([4]; at 50.0 µM): 83.5% (active) | growth inhibition ([4]; at 100.0 µM): 77% (active) | growth inhibition ([5]; at 1.2 µM): 20% | growth inhibition ([5]; at 3.7 µM): 31% | growth inhibition ([5]; at 11.0 µM): 42% | growth inhibition ([5]; at 33.0 µM): 66% | growth inhibition ([5]; at 100.0 µM): 83% (active) | growth inhibition [6, 16]: 71% (active) | growth inhibition [6, 17]: 93% (active) | growth inhibition ([6]; at 50.0 µM): 86.6% (active) | growth inhibition ([7]; at 1.2 µM): 2% | growth inhibition ([7]; at 3.7 µM): 11% | growth inhibition ([7]; at 11.0 µM): 18% | growth inhibition ([7]; at 33.0 µM): 26% | growth inhibition ([7]; at 100.0 µM): 50% | growth inhibition [8, 16]: 10% | growth inhibition [8, 17]: 51% | growth inhibition ([8]; at 50.0 µM): 62.9% | growth inhibition ([9]; at 1.2 µM): -11% | growth inhibition ([9]; at 3.7 µM): -5% | growth inhibition [9, 16]: 57% | growth inhibition ([9]; at 11.0 µM): 7% | growth inhibition ([9]; at 33.0 µM): 21% | growth inhibition [9, 17]: 90% (active) | growth inhibition ([9]; at 50.0 µM): 84.6% (active) | growth inhibition ([9]; at 100.0 µM): 39% | growth inhibition ([10]; at 1.2 µM): 7% | growth inhibition ([10]; at 3.7 µM): 21% | growth inhibition ([10]; at 11.0 µM): 37% | growth inhibition ([10]; at 33.0 µM): 55% | growth inhibition ([10]; at 100.0 µM): 67% | growth inhibition ([11]; at 1.2 µM): 16% | growth inhibition ([11]; at 3.7 µM): 32% | growth inhibition ([11]; at 11.0 µM): 54% | growth inhibition ([11]; at 33.0 µM): 73% (active) | growth inhibition ([11]; at 100.0 µM): 85% (active) | growth inhibition ([12]; at 1.2 µM): 18% | growth inhibition ([12]; at 3.7 µM): 37% | growth inhibition ([12]; at 11.0 µM): 63% | growth inhibition ([12]; at 33.0 µM): 79% (active) | growth inhibition ([12]; at 100.0 µM): 82% (active) | growth inhibition [13, 16]: 91% (active) | growth inhibition [13, 17]: 93% (active) | growth inhibition ([13]; at 50.0 µM): 86% (active) | growth inhibition ([14]; at 1.2 µM): 17% | growth inhibition ([14]; at 3.7 µM): 29% | growth inhibition ([14]; at 11.0 µM): 53% | growth inhibition ([14]; at 33.0 µM): 76% (active) | growth inhibition ([14]; at 100.0 µM): 82% (active)

c1ccc2c(c1)-c1nc3ccccc3cc1C2N1CCOCC1 (stereo unspecified)
growth inhibition ([15]; at 1.2 µM): 6% | growth inhibition ([15]; at 3.7 µM): 25% | growth inhibition ([15]; at 11.0 µM): 51% | growth inhibition ([15]; at 33.0 µM): 68% | growth inhibition ([15]; at 100.0 µM): 77% (active) | growth inhibition ([2]; at 1.2 µM): 0% | growth inhibition ([2]; at 3.7 µM): -1% | growth inhibition ([2]; at 11.0 µM): -1% | growth inhibition ([2]; at 33.0 µM): 3% | growth inhibition ([2]; at 100.0 µM): 17% | growth inhibition ([3]; at 1.2 µM): 0% | growth inhibition ([3]; at 3.7 µM): -1% | growth inhibition [3, 16]: -6% | growth inhibition ([3]; at 11.0 µM): 10% | growth inhibition ([3]; at 33.0 µM): 9% | growth inhibition [3, 17]: 55% | growth inhibition ([3]; at 50.0 µM): 72.7% (active) | growth inhibition ([3]; at 100.0 µM): 17% | growth inhibition ([4]; at 1.2 µM): 1% | growth inhibition ([4]; at 3.7 µM): 1% | growth inhibition [4, 16]: 4% | growth inhibition ([4]; at 11.0 µM): 2% | growth inhibition ([4]; at 33.0 µM): 5% | growth inhibition [4, 17]: 8% | growth inhibition ([4]; at 50.0 µM): 13.2% | growth inhibition ([4]; at 100.0 µM): 17% | growth inhibition ([5]; at 1.2 µM): 0% | growth inhibition ([5]; at 3.7 µM): 0% | growth inhibition ([5]; at 11.0 µM): -1% | growth inhibition ([5]; at 33.0 µM): -4% | growth inhibition ([5]; at 100.0 µM): 21% | growth inhibition [6, 16]: -13% | growth inhibition [6, 17]: 65% | growth inhibition ([6]; at 50.0 µM): 70.5% (active) | growth inhibition ([7]; at 1.2 µM): -6% | growth inhibition ([7]; at 3.7 µM): -2% | growth inhibition ([7]; at 11.0 µM): -10% | growth inhibition ([7]; at 33.0 µM): -8% | growth inhibition ([7]; at 100.0 µM): -3% | growth inhibition [8, 16]: -32% | growth inhibition [8, 17]: 13% | growth inhibition ([8]; at 50.0 µM): 3.95% | growth inhibition ([9]; at 1.2 µM): 3% | growth inhibition ([9]; at 3.7 µM): 6% | growth inhibition [9, 16]: 7% | growth inhibition ([9]; at 11.0 µM): -17% | growth inhibition ([9]; at 33.0 µM): 29% | growth inhibition [9, 17]: 34% | growth inhibition ([9]; at 50.0 µM): 49.2% | growth inhibition ([9]; at 100.0 µM): 27% | growth inhibition ([10]; at 1.2 µM): -1% | growth inhibition ([10]; at 3.7 µM): 1% | growth inhibition ([10]; at 11.0 µM): 2% | growth inhibition ([10]; at 33.0 µM): 7% | growth inhibition ([10]; at 100.0 µM): 26% | growth inhibition ([11]; at 1.2 µM): 3% | growth inhibition ([11]; at 3.7 µM): 3% | growth inhibition ([11]; at 11.0 µM): 3% | growth inhibition ([11]; at 33.0 µM): -10% | growth inhibition ([11]; at 100.0 µM): 28% | growth inhibition ([12]; at 1.2 µM): 2% | growth inhibition ([12]; at 3.7 µM): 4% | growth inhibition ([12]; at 11.0 µM): 8% | growth inhibition ([12]; at 33.0 µM): 18% | growth inhibition ([12]; at 100.0 µM): 38% | growth inhibition [13, 16]: -1% | growth inhibition [13, 17]: 47% | growth inhibition ([13]; at 50.0 µM): 61.1% | growth inhibition ([14]; at 1.2 µM): 7% | growth inhibition ([14]; at 3.7 µM): 5% | growth inhibition ([14]; at 11.0 µM): 12% | growth inhibition ([14]; at 33.0 µM): 11% | growth inhibition ([14]; at 100.0 µM): 6%
